Inconclusive results are not listed. Calls of active or inactive are those of the source. Calls come from the whole dose curve; as a rule, active = well fitted inhibition curve with a large enough effect; inconclusive = small, poorly fitted or top-dose-only effect; inactive = flat fitted curve, though single readings scatter.
These compounds were tested against Luciferin 4-monooxygenase (Photinus pyralis) (UniProt P08659) (assay: FLuc inhibitory activity for the follow-up compounds in a biochemical assay with Km concentrations of substrate and 500microM CoASH). Details: purified FLuc, Km substrates + 500 uM CoASH, luminescence; series mostly up to 57.5 µM.
Sequence of Luciferin 4-monooxygenase (Photinus pyralis) (P08659 whole entry, looked up): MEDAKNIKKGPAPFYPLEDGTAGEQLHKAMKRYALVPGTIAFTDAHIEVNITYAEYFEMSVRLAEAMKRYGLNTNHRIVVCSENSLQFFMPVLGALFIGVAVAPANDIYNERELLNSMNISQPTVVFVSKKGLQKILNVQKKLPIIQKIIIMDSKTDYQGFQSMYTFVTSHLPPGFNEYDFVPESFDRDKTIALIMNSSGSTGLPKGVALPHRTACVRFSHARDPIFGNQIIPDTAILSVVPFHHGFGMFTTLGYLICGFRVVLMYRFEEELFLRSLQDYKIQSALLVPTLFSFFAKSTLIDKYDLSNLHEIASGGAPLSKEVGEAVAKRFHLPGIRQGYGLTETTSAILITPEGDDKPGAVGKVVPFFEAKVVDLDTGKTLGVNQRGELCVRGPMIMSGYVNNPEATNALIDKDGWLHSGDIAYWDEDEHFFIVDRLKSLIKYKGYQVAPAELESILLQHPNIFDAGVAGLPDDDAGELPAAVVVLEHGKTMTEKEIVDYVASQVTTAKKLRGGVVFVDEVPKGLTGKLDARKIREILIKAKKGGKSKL
Procedure, shortened: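 Purified P. pyralis luciferase (10 nM) in 50mM Tris acetate pH 7.5, 10mM Mg acetate, with 10uM D-luciferin, 10uM ATP and 500 uM CoASH; 12-point qHTS titration, ~60uM to 0.3nM final. Luminescence read by CCD imager.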
COc1ccc2nc(NC(=O)c3ccccc3C(=O)O)sc2c1 was tested, and the Potency was 6.51 µM (active).
In the case of O=C(Nc1cccc(-c2nc3ccccc3s2)c1)c1cc(-n2cnnc2)ccc1Cl, the Potency was 3.66 µM (active).
In the case of Cc1ccc(C(=O)Nc2ccc(C(=O)O)cc2)cc1S(=O)(=O)NCc1ccccc1, the Potency was “inactive”.
COc1cc(OC)cc(C(=O)Nc2ccccc2-c2nc3ccccc3s2)c1 was tested, and the Potency was “inactive”.
For Cc1ccc2sc(-c3ccc(N)cc3)nc2c1, the Potency was 0.0411 µM (active).

Reference: PubChem BioAssay AID602358 (National Center for Advancing Translational Sciences (NCATS), 2012)
